Source: PubChem BioAssay
PNC inhibitor = inhibitors of perinucleolar compartment assembly | PC3M PTB-GFP, PNC prevalence imaging, 16 h; active compounds read low | activity change (PNC), negative = inhibition, % at 10 µM | 140,000 tested, 3.1% active | AID 2417;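 active means readout at or below -70, meaning at least 70% loss of cells showing the perinucleolar compartment, a nuclear body marking cancer cells; inconclusive means readout between -30 and a set limit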;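 further: plate controls were DMSO wells for no effect and camptothecin positive control wells for full effect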
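Compounds are pinned in duplicate onto adhered PC3M cells stably expressing GFP-tagged PTB and incubated 16 h at 37 C. Cells are then fixed, nuclei stained with Hoechst, and PNC-positive cells counted.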
HTT aggregate = mutant huntingtin aggregation inhibition; PC12 HttQ103-GFP aggregates, Acumen cytometry, 40 h; Potency, µM (doses to about 46.1 µM), without a hit: top-dose activity change, negative = inhibition, usual class: inhibitors; 220,000 tested, 1.1% active; further: potency means the concentration at half of the fitted maximal effect; on the % scale 0 is the no-effect control and ±100 the full control effect; nearly all actives have a fitted effect of over 60% in size
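Read-out: GFP aggregate count by laser scanning cytometer (488 nm excitation, 500-530 nm emission, 1–25 µm objects >6 SD above background). Cells: PC12, inducible HTTex1-Q103-GFP, 100 nM tebufenozide; compounds titrated.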
CBFb RUNX1 block = inhibitors of human CBF-beta and RUNX1 interaction. Q01196+Q13951. AlphaScreen CBFb-His/RUNX1-biotin binding, biochemical. Potency, µM (highest dose often 59.8 µM), for inactives: at the top dose activity, negative = inhibition, actives largely listed as inhibitors. 230,000 tested, under 10 active. AID 1477; further: % of control where 0% means no effect
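AlphaScreen binding: CBFb-His and RUNX1-biotin (30 nM each) preincubated 20 min, compound added for 15 min, then nickel and streptavidin beads for 90 min, all at room temperature. Disruption of the interaction by any mechanism counts as activity.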
HPGD inh = blocks human HPGD enzyme activity; 150,000 tested, 4.3% active; Potency, µM, without a hit: at the top dose activity change, negative = inhibition, most hits filed as inhibitors; P15428; purified HPGD, NADH fluorescence kinetic, PGE2 substrate; AID 894; active means well fitted inhibition curve with a large enough effect, not every such curve was filed as active; inconclusive means small, poorly fitted or top-dose-only effect, or another doubt; inactive means no such curve, though single readings can be large or run the other way; further: potency means the concentration at half of the fitted maximal effect; on the % scale 0 is the no-effect control and ±100 the full control effect
Target sequence (P15428 whole entry, looked up): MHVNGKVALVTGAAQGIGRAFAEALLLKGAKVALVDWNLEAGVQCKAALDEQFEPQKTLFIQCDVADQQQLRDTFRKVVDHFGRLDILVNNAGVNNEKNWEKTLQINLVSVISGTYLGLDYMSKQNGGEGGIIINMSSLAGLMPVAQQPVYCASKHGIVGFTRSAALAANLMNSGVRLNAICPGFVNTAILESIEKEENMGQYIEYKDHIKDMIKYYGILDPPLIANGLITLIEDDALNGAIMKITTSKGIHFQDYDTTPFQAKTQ
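20 nM HPGD preincubated 15 min at room temperature with compound in 50 mM Tris-HCl pH 8, 0.01% Tween 20. Started with 1 mM NAD+ and 30 uM prostaglandin E2; NADH fluorescence (360/450 nm) read 5 times over 30-s intervals, last minus first.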
ALDH1A1 block = ALDH1A1 (human) enzyme inhibition. Potency, µM (top dose mostly 75.3 µM), for inactives: at the highest dose activity, negative = inhibition, actives largely listed as inhibitors. 220,000 tested, 7.3% active. P00352. Purified ALDH1A1, NADH fluorescence, propionaldehyde substrate; active means well fitted inhibition curve with a large enough effect, not every such curve was filed as active; inconclusive means small, poorly fitted or top-dose-only effect, or another doubt; inactive means no such curve, though single readings can be large or run the other way;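 further: potency means the concentration at half of the fitted maximal effect; plate controls were no enzyme wells and a reference inhibitor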
Target sequence (P00352 whole entry, looked up): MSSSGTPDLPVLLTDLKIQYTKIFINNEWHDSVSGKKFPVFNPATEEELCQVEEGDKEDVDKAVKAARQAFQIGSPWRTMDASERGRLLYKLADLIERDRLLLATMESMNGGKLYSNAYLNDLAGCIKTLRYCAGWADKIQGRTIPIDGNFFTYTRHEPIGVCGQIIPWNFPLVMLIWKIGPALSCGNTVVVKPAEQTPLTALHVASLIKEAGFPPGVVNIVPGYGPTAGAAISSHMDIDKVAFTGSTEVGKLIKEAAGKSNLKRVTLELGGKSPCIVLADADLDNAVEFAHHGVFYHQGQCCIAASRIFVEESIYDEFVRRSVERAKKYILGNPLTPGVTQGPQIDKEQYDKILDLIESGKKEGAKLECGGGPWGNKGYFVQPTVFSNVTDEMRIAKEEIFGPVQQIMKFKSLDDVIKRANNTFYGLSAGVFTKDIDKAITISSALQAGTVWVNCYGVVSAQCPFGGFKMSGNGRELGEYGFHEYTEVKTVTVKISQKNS
HTT cytoprotect = protects HTT-Q103 PC12 cells, measured by ATP. PC12 HTT-Q103 induced, cytoprotection, ATP luminescence, 40 h. Potency, µM (series often up to 56.4 µM), inactives show cytoprotection (ATP increase), usual class: activators. 230,000 tested, 0.14% active; further: potency means the concentration at half of the fitted maximal effect; % of control where 0% means no effect; nearly all actives have a fitted effect of over 45% in size
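Quantitative HTS on tebufenozide-induced (100 nM) PC12 cells expressing HTTQ103 exon 1–GFP; compounds tested as a concentration series; survival measured via cellular ATP.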
Starred values were filed as active, the others as inactive; ? = inconclusive; . = not tested or not shown; [ ] = dose if it differs, or a comment. An excerpt weighted towards active compounds, which were near 11% of everything screened. Unless noted, the call rests on the fitted dose curve; in most records, active means well fitted curve in the direction sought with a large enough effect; inconclusive means small, poorly fitted or top-dose-only effect, or another doubt; inactive means no such curve, though single readings can be large; an effect the other way counts as inactive or inconclusive.

SMILES	PNC inhibitor	HTT aggregate	CBFb RUNX1 block	HPGD inh	ALDH1A1 block	HTT cytoprotect
COc1cc(-c2nc3cnccn3c2Nc2ccc3c(c2)OCCO3)ccc1O	?	?	-7%	22µM*	-15%	.
CC(C)OC(=O)Nc1ccc2nc(-c3cscn3)[nH]c2c1	.	-22%	.	.	.	-97%
Cc1ccc(NC2=NCC(=O)N2Cc2ccc3c(c2)OCO3)c(C)c1	-100*	4%	5%	-1%	-3%	-12%[10 µM]
Cc1nn(C(=O)c2c([N+](=O)[O-])cnn2C)c(C)c1Cl	-1	-3%	-7%	-10%	4%	11%[10 µM]
O=C(N/N=C/c1ccc(N2CCOCC2)c([N+](=O)[O-])c1)c1ccc(F)cc1	9	32%	-2%	-15%	5µM*	3%
CCNc1ncc2nc(-c3ccc(OC)cc3)c(=O)n(Cc3cccs3)c2n1	.	.	.	.	?	-37%
CS(=O)(=O)Nc1cccc(-c2nc(NCc3cccs3)c3ccccc3n2)c1	.	.	.	?	-23%	-35%
C#CCCCO/N=C1/C[C@@H](O)[C@@H](O)[C@@H]2[C@@H]3C(=O)N(c4cccc(Oc5ccccc5)c4)C(=O)[C@H]3CC[C@@H]12	.	.	-9%[13.1 µM]	.	-4%[13.5 µM]	-6%[10 µM]
N#C/C(C(=O)NCCc1ccccc1)=C1/N=C(NC(=O)c2cccs2)c2ccccc21	15	8%	-3%	-27%	4%	-9%[10 µM]
COc1cccc(CC2(CO)CCCN(S(=O)(=O)N(C)C)C2)c1 (stereo not drawn)	.	4%[9.22 µM]	7%	.	0%	4%[10 µM]
Fc1ccc(C2CCCN2Cc2nc(-c3cnccn3)no2)cc1 (stereo not drawn)	.	-5%[9.22 µM]	6%	.	28µM*	1%[10 µM]
CC(C)C(=O)OCc1cn(-c2ccc(Cl)c(Cl)c2)nn1	.	-5%	9%	.	?	-6%[10 µM]
CC(=O)Oc1cc2oc(=O)cc(C)c2cc1Cl	.	-1%[9.22 µM]	1%	.	.	26%[10 µM]
C/C(=N/N=C(/N)SCc1ccccc1)C(C)(C)C	.	10%	-2%	.	?	-34%
CC(C)=CCN1CCN(CCC2=C(C)CCCC2(C)C)CC1CCO (stereo not drawn)	.	5%[9.22 µM]	9%	.	6%	-7%[10 µM]
Cc1cc(NC(=O)CSc2nc3c(sc4ccccc43)c(=O)n2CCCN2CCOCC2)n[nH]1	-83*	?	-3%	-9%	5%	-1%[10 µM]
CNc1nc(SCc2ccccc2Cl)nc2c1CCCC2	18	10µM*	16%	-7%	0%	-22%[10 µM]
Cc1cccc(COc2ccc(/C=N/NC(=O)c3nnn(-c4nonc4N)c3COc3ccc(F)cc3)cc2)c1	.	19%[9.22 µM]	20%	.	.	13%[10 µM]
CC(=O)O[C@H]1C2=CO[C@H](C)[C@H]3[C@H]4C5=C([C@H](O)[C@H]6O[C@@H]6C5=O)[C@H](O[C@H]4C)[C@@]23C(=O)[C@H]2O[C@@H]21	.	.	13%[13.1 µM]	.	6%[13.5 µM]	?
C[N@@+]1(CC[N@@+]2(C)CCC[C@H]2c2cccnc2)CCC[C@@H]1c1cccnc1	.	.	.	-13%	7%[13.5 µM]	-8%[10 µM]
COc1cccc(CNC(=O)c2ccc3nc[nH]c3c2)c1	45	5%	0%	-14%	5%	-5%
O=C(NCCOc1nc(N2CCCCC2)nc(N2CCOCC2)n1)Nc1ccccc1	-107*	-32%	7%	-8%	8.9µM*	3%
O=C(Nc1ccccc1C(=O)NCc1ccco1)Nc1cccc2ccccc12	.	?	-9%	.	-7%	24%[10 µM]
O=C(COc1cccnc1[N+](=O)[O-])N1N=C(c2ccc(Cl)cc2)CC1c1ccco1 (stereo not drawn)	.	17%	-5%	.	13µM*	-36%
Cc1cccc(NC(=O)CSc2ccc(-c3ccco3)nn2)c1C	4	7%	2%	-16%	24µM*	25%[10 µM]
SMILES	PNC inhibitor	HTT aggregate	CBFb RUNX1 block	HPGD inh	ALDH1A1 block	HTT cytoprotect
O=[N+]([O-])c1cccnc1Oc1ccc(C2SCCS2)cc1	.	-2%[9.22 µM]	-11%	.	18µM*	-4%[10 µM]
Cc1cc(C)c(C#N)c(SCC(=O)OC2CCCCC2)n1	-83*	-5%	22%	16µM*	28µM*	-8%
O=S(=O)(c1ccc(NC(=S)Nc2ccc3c(c2)OCO3)cc1)N1CCOCC1	3	-5%	-1%	?	22µM*	38%[0.074 µM]
COc1cccc(-c2cc(NCc3cccc(C)c3)ncn2)c1	.	.	.	.	-7%	-83%
O=C(c1ccc(S(=O)(=O)Cc2cc(F)ccc2F)c([N+](=O)[O-])c1)N1CCCCC1	-29	13µM*	-1%	14µM*	8.9µM*	-7%[10 µM]
O=C(c1c(Cl)cccc1Cl)N1CCCCCC1	9	-5%	-1%	28µM*	3%	6%
COC(=O)c1ccc(C2/C(=C(/O)c3ccc(OC)cc3)C(=O)C(=O)N2Cc2ccco2)cc1 (stereo not drawn)	-5	7%	5%	-11%	18µM*	-8%
N#Cc1cc2c([nH]c1=S)CCCC2	18	10%	11%	14µM*	8.9µM*	.
CN1C(=O)/C(=C/c2ccc(-c3ccccc3[N+](=O)[O-])o2)SC1=Nc1ccc(Cl)c(C(=O)O)c1	?	26%	-9%	14µM*	13µM*	13%[10 µM]
O=C(O)c1ccc(CSc2nnc(SCc3ccccc3)s2)cc1	7	-12%	1%	20µM*	-14%	-32%
COc1ccc(-c2coc3ccc(OC4OC(COC(C)=O)C(OC(C)=O)C(OC(C)=O)C4OC(C)=O)cc3c2=O)cc1 (stereo not drawn)	.	.	17%[21.7 µM]	0%	-7%	-54%[1.9 µM]
CCOc1ccc(/C=C/[N+](=O)[O-])c2ccccc12	16	0%	-8%	11µM*	28µM*	-74%
CCOC(=O)c1c(O)c2cc(Cl)ccc2n(CC)c1=O	.	-2%[9.22 µM]	4%	.	20µM*	14%[10 µM]
CSc1nc2c(c(=O)[nH]1)C(c1ccccc1Cl)CC(=O)N2 (stereo not drawn)	.	27%	7%	.	13µM*	5%
O=C(Oc1cc2oc(=O)cc(-c3ccccc3)c2cc1Cl)C1CCCCC1	-7	7.1µM*	11%	?	?	-27%
Cc1c(C(=O)N2CCN(Cc3ccc4c(c3)OCO4)CC2)cccc1[N+](=O)[O-]	162	-18%	12%	-1%	2%	23%[10 µM]
O=C(CSc1nnc(SCc2cccc3ccccc23)s1)Nc1ccc(C(=O)O)cc1	.	2%	9%	.	-14%	-27%
CC(Cl)C(=O)Nc1ncc(C(F)(F)F)cc1Cl (stereo not drawn)	1	3%	2%	-20%	7.1µM*	11%
C/C(N)=C(/C#N)C(=O)COC(=O)c1ccc(C)c(S(=O)(=O)N2CCCCC2)c1	-18	?	1%	13µM*	?	-80%[10 µM]
C=CCn1c[n+](CC(=O)c2ccc(Br)s2)c2ccccc21	.	10%[9.22 µM]	-1%	.	4%	2%[10 µM]
Cn1c(N2CCCCC2)nc2c1c(=O)[nH]c(=O)n2C	-106*	21%	3%	-8%	?	-24%[0.074 µM]
